Test systems include HCT-15 colon; HT29 colon; SNB-75 CNS; SNB-19 CNS; U251 CNS; PC-3 prostate; SK-MEL-5 melanoma; UACC-62 melanoma; LOX IMVI melanoma; SK-MEL-28 melanoma; SK-MEL-2 melanoma; EKVX NSCLC; SN12C renal; UO-31 renal; ACHN renal; CAKI-1 renal; A498 renal; CCRF-CEM leukemia; TK-10 renal; MOLT-4 leukemia.
Holding throughout (experiment): NCI-60 one-dose screen, 48 h (100 = growth as untreated, 0 = no growth, -100 = all killed)
Common to all, as to details: 10 µM

The structures appear in SMILES notation. Compounds without any hit were thinned out: in the full panel of roughly 83,000, 20% have a hit.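 A percent growth of 40 corresponds to 60% growth inhibition; 0 means no net growth; -100 means all cells died. Active threshold: below 10.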 A number with no mark means an inactive call. The source made the active and inactive calls.

`COc1ccsc1/C=N/NC(=O)c1[nH]c2ccc(Br)cc2c1-c1ccccc1`: the growth in the test on HCT-15 colon was 1.32% (active); in the test on HT29 colon it was -12.2% (active); in the test with SNB-75 CNS, 20.1%; in the test with SNB-19 CNS it was 21.8%; with U251 CNS, 6.55% (active); in the test with PC-3 prostate, 5.35% (active). Also, the growth with SK-MEL-5 melanoma was -47.3% (active); in the test on UACC-62 melanoma it was 9.1% (active); with LOX IMVI melanoma, -18% (active); in the test on SK-MEL-28 melanoma, 30.8%; in the test with SK-MEL-2 melanoma, 20.7%; with EKVX NSCLC, 15.2%. Moreover, the growth with SN12C renal is -3.76% (active); in the test on UO-31 renal, 11.4%; in the test on ACHN renal, -0.91% (active); with CAKI-1 renal it was 3.46% (active); with A498 renal it was 20.3%; in the test with CCRF-CEM leukemia it was -12.5% (active).

Regarding `Cc1ccc(-c2ccc(SCC(=O)Nc3ccc(Cl)c(C(F)(F)F)c3)nn2)cc1`, the growth is 14.9% with HCT-15 colon; -19.7% (active) in the test with HT29 colon; -23.5% (active) in the test with SNB-75 CNS; 23.2% in the test with SNB-19 CNS; 16.5% with U251 CNS; 28.7% in the test on PC-3 prostate. The growth in the test with SK-MEL-5 melanoma is 18.9%; with UACC-62 melanoma, 15.5%; with LOX IMVI melanoma, 33.9%; in the test with SK-MEL-28 melanoma, 57.6%; with SK-MEL-2 melanoma it was 12.8%; in the test on EKVX NSCLC, 36.7%. Besides, the growth with SN12C renal is 35.2%; in the test on TK-10 renal, 59.8%; with ACHN renal, 43.4%; with CAKI-1 renal, 41.7%; in the test on A498 renal it was 80.3%; with CCRF-CEM leukemia, 19.8%. In addition, in the test on MOLT-4 leukemia, the growth was 8.91% (active).

On to `CC(=C(c1ccc(OCCN2CCCCC2)cc1)c1ccc(OCCN2CCCCC2)cc1)c1ccccc1`, for which the growth in the test on HCT-15 colon was -0.0525% (active); with HT29 colon, -26.2% (active); with SNB-75 CNS it was 84.1%; in the test with SNB-19 CNS, 38.7%; with U251 CNS, 1.29% (active); in the test with PC-3 prostate it was 47.5%. The growth in the test on SK-MEL-5 melanoma was -90.9% (active); with UACC-62 melanoma, -79% (active); with LOX IMVI melanoma it was -96.6% (active); with SK-MEL-28 melanoma it was -93.9% (active); with SK-MEL-2 melanoma, 20.2%; with EKVX NSCLC, 73.6%. Besides, the growth in the test on SN12C renal is 68.6%; with TK-10 renal, 70.4%; with ACHN renal, 12.7%; in the test with CAKI-1 renal, 33.7%; in the test on A498 renal, 136%; with CCRF-CEM leukemia it was -19.2% (active).

For `O=C(/C=C/Nc1ccc(F)cc1F)c1ccc2c(c1)Nc1ccccc1S2`, the growth in the test with HCT-15 colon was 33.1%; in the test with HT29 colon it was 70.8%; in the test on SNB-75 CNS, 124%; in the test with SNB-19 CNS, 63.9%; in the test with U251 CNS, 73%; in the test on PC-3 prostate, 74.8%. In addition, the growth is 76.1% in the test on SK-MEL-5 melanoma; 48.8% with UACC-62 melanoma; 65.9% in the test with LOX IMVI melanoma; 79.2% with SK-MEL-28 melanoma; 86.5% in the test with SK-MEL-2 melanoma; 74.2% in the test with EKVX NSCLC. Further, the growth is 82% with SN12C renal; 100% with TK-10 renal; 78.6% in the test on ACHN renal; 83.9% in the test on CAKI-1 renal; 108% in the test on A498 renal; 73.8% with CCRF-CEM leukemia. In addition, the growth with MOLT-4 leukemia is 66.7%.

For the compound `O=C(c1ccccc1)n1ccc(-c2cc3cc(Br)ccc3oc2=O)n1`, the growth with HCT-15 colon was 22.8%; in the test with HT29 colon, 63.5%; with SNB-75 CNS it was 66.1%; with SNB-19 CNS, 34.5%; in the test on U251 CNS it was 27.8%; in the test on PC-3 prostate it was 28.2%. The growth in the test on SK-MEL-5 melanoma is 10.6%; in the test on UACC-62 melanoma, -21.1% (active); with LOX IMVI melanoma it was 2.5% (active); with SK-MEL-28 melanoma, 24.4%; with SK-MEL-2 melanoma, 16.8%; in the test with EKVX NSCLC it was -1.71% (active). The growth in the test on SN12C renal was 27.4%; in the test on UO-31 renal, 11.7%; with ACHN renal, 8.46% (active); in the test on CAKI-1 renal, 15.2%; in the test with A498 renal it was 117%; in the test on CCRF-CEM leukemia, 4.71% (active). The growth in the test with MOLT-4 leukemia is 14.8%.

For `CC(C)C(=O)Nc1ccc(C(=O)NC(=S)Nc2ccc(C(=O)O)cc2)cc1`, the growth in the test on HCT-15 colon is 99.7%; with HT29 colon, 111%; with SNB-75 CNS, 79.1%; in the test with SNB-19 CNS, 97.8%; in the test with U251 CNS, 104%; in the test with PC-3 prostate, 101%. Moreover, the growth in the test with SK-MEL-5 melanoma was 93.8%; in the test with UACC-62 melanoma, 91.5%; in the test on LOX IMVI melanoma it was 101%; in the test with SK-MEL-28 melanoma, 102%; in the test with SK-MEL-2 melanoma it was 105%; with EKVX NSCLC, 96.6%. Further, the growth is 96.3% with SN12C renal; 101% in the test on TK-10 renal; 104% in the test with ACHN renal; 99.3% with CAKI-1 renal; 122% with A498 renal; 107% in the test with CCRF-CEM leukemia.

Regarding `O=c1c2ccccc2nc(COc2ccccc2)n1/N=C/c1ccc(N2CCCC2)cc1`, the growth with HCT-15 colon was 82.8%; in the test with HT29 colon it was 79.9%; with SNB-75 CNS, 108%; in the test on SNB-19 CNS, 89.5%; with U251 CNS, 105%; with PC-3 prostate, 80.3%. For the same compound, the growth is 62.4% with SK-MEL-5 melanoma; 61.6% with UACC-62 melanoma; 86.6% with LOX IMVI melanoma; 100% with SK-MEL-28 melanoma; 104% with SK-MEL-2 melanoma; 88% in the test with EKVX NSCLC. In addition, the growth in the test with SN12C renal is 88.7%; with UO-31 renal, 69.8%; with ACHN renal, 92.3%; in the test on CAKI-1 renal, 91.5%; with A498 renal, 109%; in the test with CCRF-CEM leukemia, 78.2%. For the same compound, the growth in the test with MOLT-4 leukemia was 78.1%.

Take `CN1CCN(c2ccc(Nc3nc(NCCCNC(=O)C4CCCCC4)c4sccc4n3)cc2)CC1`: the growth in the test on HCT-15 colon is 2.76% (active); with HT29 colon it was -1.75% (active); in the test with SNB-75 CNS, 62.9%; in the test with SNB-19 CNS, 77.3%; with U251 CNS, 17.1%; in the test with PC-3 prostate it was 50.6%. For the same compound, the growth in the test on SK-MEL-5 melanoma was 22.3%; in the test with UACC-62 melanoma, 48.5%; with LOX IMVI melanoma, 10.2%; with SK-MEL-28 melanoma, -81.3% (active); in the test with SK-MEL-2 melanoma it was 102%; in the test with EKVX NSCLC it was 67.3%. The growth in the test on SN12C renal was 70.6%; in the test on TK-10 renal it was 99.4%; in the test on ACHN renal, 36.2%; in the test with CAKI-1 renal, 57.2%; in the test with A498 renal, 144%; in the test with CCRF-CEM leukemia, 18%.

On to `O=C1Nc2cc(Cl)ccc2/C1=C/c1cccc(OCc2ccc(Br)cc2F)c1`, for which the growth was 5.07% (active) with HCT-15 colon; 5.13% (active) with HT29 colon; -0.373% (active) in the test with SNB-75 CNS; 28.6% with SNB-19 CNS; -1.12% (active) with U251 CNS; 19.3% with PC-3 prostate. For the same compound, the growth is -6.52% (active) in the test with SK-MEL-5 melanoma; 8.35% (active) in the test on UACC-62 melanoma; -45.9% (active) with LOX IMVI melanoma; 36.4% with SK-MEL-28 melanoma; -20% (active) in the test with SK-MEL-2 melanoma; 10.5% with EKVX NSCLC. Besides, the growth with SN12C renal was 17.6%; in the test on TK-10 renal it was 77.9%; in the test on ACHN renal it was 30.8%; with CAKI-1 renal, 26.9%; with A498 renal, 60%; in the test on CCRF-CEM leukemia it was -15.9% (active). Further, the growth in the test with MOLT-4 leukemia was 0.0252% (active).

These data come from PubChem BioAssay (NCI).
